The record followed here is ChEMBL document CHEMBL3433997, “St. Jude Leishmania screening dataset” (2016).

What all share (format): functional
Experiment [1] concerns the target Solute carrier family 2, facilitated glucose transporter member 1 (Homo sapiens) (UniProt P11166). The experiment is described as follows: ST_JUDE_LEISH: Cytotoxicity at 2uM final concentration against transgenic Leishmania Mexicana promastigotes LmGLUT1 that are glucose transport deficient and complemented with the human glucose transporter GLUT1. Activity is measured by DNA content using SYBR green in vitro.

Experiment [2] has as its target Hexose transporter 1 (Plasmodium falciparum) (UniProt O97467). The experiment is described as follows: ST_JUDE_LEISH: Cytotoxicity at 2uM final concentration against transgenic Leishmania Mexicana promastigotes LmPfHT that are glucose transport deficient and complemented with the Plasmodium falciparum hexose transporter. Activity is measured by DNA content using SYBR green in vitro.

The target of experiment [3] is Glucose transporter (Leishmania mexicana) (UniProt O61059). The experiment is described as follows: ST_JUDE_LEISH: Cytotoxicity at 2uM final concentration against transgenic Leishmania Mexicana promastigotes LmGT2 that are glucose transport deficient and complemented with the L. Mexicana glucose transporter 2. Activity is measured by DNA content using SYBR green in vitro.

Solute carrier family 2, facilitated glucose transporter member 1 (Homo sapiens), sequence (P11166 whole entry): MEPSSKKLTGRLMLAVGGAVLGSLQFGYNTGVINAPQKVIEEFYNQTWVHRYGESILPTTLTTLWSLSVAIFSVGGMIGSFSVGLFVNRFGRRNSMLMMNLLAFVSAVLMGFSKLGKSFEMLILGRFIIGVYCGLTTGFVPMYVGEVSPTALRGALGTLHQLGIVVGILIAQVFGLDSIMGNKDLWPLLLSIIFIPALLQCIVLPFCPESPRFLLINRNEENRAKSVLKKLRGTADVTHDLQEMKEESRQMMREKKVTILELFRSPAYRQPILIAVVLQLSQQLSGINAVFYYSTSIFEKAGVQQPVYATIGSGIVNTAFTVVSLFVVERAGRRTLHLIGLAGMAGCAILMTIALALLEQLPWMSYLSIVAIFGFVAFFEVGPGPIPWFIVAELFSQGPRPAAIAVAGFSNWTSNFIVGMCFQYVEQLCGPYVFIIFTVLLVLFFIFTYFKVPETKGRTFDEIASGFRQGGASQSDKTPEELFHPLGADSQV

As to `NCCNS(=O)(=O)c1ccc(-c2ccnc3[nH]c(-c4ccncc4)cc23)cc1`, the inhibition in experiment [1] turned out to be 0.72%; in experiment [2], 1.19%; in experiment [3] it was 0.62%.
On to `O=C(/C=C/c1cccc(OC(F)(F)F)c1)NCCCCCN1CCC(c2c[nH]c3ccccc23)CC1`, for which the inhibition is 1.81% in experiment [1], 0.75% in experiment [2] and -2.1% in experiment [3].
The corresponding values for `O=C(/C=C/c1ccc(Cl)c(Cl)c1)NCCCCCN1CCCC(CNC(=O)Nc2ccc(C(F)(F)F)cc2)C1` (stereo not given) are 4.18%, 3.11% and 1.39%.
The corresponding values for `CCOC(=O)c1ccc(OCCOc2ccccc2)cc1` are -0.36%, 1.04% and 0.6%.
Take `CN1CCC(c2c[nH]c3ccc(NC(=O)Nc4ccc(-c5ccncc5)c(Cl)c4Cl)cc23)CC1`: the inhibition is -2.47% in experiment [1], 0.63% in experiment [2] and 4.75% in experiment [3].
`COc1ccc2nc3cc(Cl)ccc3c(NCCCO)c2c1`: the inhibition stood at 0.97% in experiment [1], 0.85% in experiment [2] and 2.01% in experiment [3].
As to `O=C(NCc1cccc(C(F)(F)F)c1)C1CCCN(C(=O)c2ccc(O)c(-c3ccc(Cl)c(Cl)c3)c2)C1` (stereo not given), the results for the inhibition in experiment [1], in experiment [2] and in experiment [3] were 3.46%, 2.95% and 3.95%, respectively.
Consider `O=C(Nc1cccc(F)c1)NC1CCN(c2ccnc3cc(Cl)ccc23)C1` (stereo not given), for which the inhibition is 2.72% in experiment [1], 2.74% in experiment [2] and 4.22% in experiment [3].
On the same counts, the results for `CC(=O)N1Cc2ccccc2C1=O` are 2.88%, 3.51% and 2.11%.
On the same counts, the results for `COc1ccc(C2CCN(CCCCNC(=O)c3ccc(NC(=O)c4ccc(Cl)cc4)cc3)C2)c(OC)c1` (stereo not given) are -0.08%, 0.01% and 0.7%.
Consider `CCOC(=O)C(=CNc1ccc(Cc2cnc(N)nc2N)cc1CC)C(=O)OCC`, for which the inhibition is 2.65% in experiment [1], 2.16% in experiment [2] and -3.12% in experiment [3].
As to `CCOc1cc(NCCSCc2nc[nH]c2C)nc2ccccc12`, the inhibition in experiment [1] was -1.28%; in experiment [2] it was -0.61%; in experiment [3] it was -3.84%.
On the same counts, the results for `COc1csc2cc(Br)ccc12` are 1.01%, 1.16% and 0.18%.
The corresponding values for `CCN(CC)CCCCOc1ccc2c(c1)C(=O)c1cc(OCCCCN(CC)CC)ccc1-2` are 10.2%, 4.61% and 0.2%.
Turning to `CC1CN(c2cnn(C/C=C/c3ccc(NC(=O)c4ccc5nonc5c4)cc3)c(=O)c2Cl)CC(C)N1` (stereo not given), the inhibition in experiment [1] worked out at 4.72%; in experiment [2], 4.17%; in experiment [3], 3.26%.
For the molecule `Cc1cccc2nc(-c3ccc(-c4ccc(NC(=O)Nc5cccc(C#N)c5)cc4)s3)[nH]c12`, the results for the inhibition in experiment [1], in experiment [2] and in experiment [3] were 9.25%, 6.92% and 8.07%, respectively.
The corresponding values for `CC(C)c1ccc(NS(=O)(=O)c2cccc(C(=O)NC3CCN(CC4CCCCC4)CC3)c2)cc1` are 3.07%, 1.15% and 1.74%.
In the case of `COc1ccccc1-c1cccc(-c2cccc(NC(=O)c3ccc([N+](=O)[O-])o3)c2)n1`, the inhibition in experiment [1] came out at 11.2%; in experiment [2], 16.8%; in experiment [3] it was 9.06%.
On the same counts, the results for `Cc1cccc2nc(-c3cccc(-c4ccc(NC(=O)CN5CCOCC5)cc4)c3)[nH]c12` are 4.78%, 4.5% and 2.97%.
For `N=C(N)NC(=O)Nc1cc(Br)c(Cl)c(C(F)(F)F)c1`, the inhibition in experiment [1] was determined as 4.79%; in experiment [2], 3.32%; in experiment [3] it was 0.66%.
The corresponding values for `COc1ccc2nccc([C@@H](O)CN3CCC(NCC(=O)Nc4cc(F)cc(F)c4)CC3)c2n1` are 37.8%, 47.2% and 58.1%.
Take `Cc1cc2c(cc1C(F)(F)F)N(C(=O)Nc1ccc(C(=O)NC3CCN(Cc4ccccc4)C3)cc1)CC2` (stereo not given): the inhibition in experiment [1] amounted to 4.56%; in experiment [2], 4.45%; in experiment [3] it was 4.54%.
`COc1ccc2nccc([C@@H](O)CN3CCC(NC(=O)c4cc5c(F)cc(F)cc5[nH]4)CC3)c2c1`: the inhibition in experiment [1] stood at 18.1%; in experiment [2], 20.8%; in experiment [3], 8.41%.
The corresponding values for `Cc1ccc(C(C(=O)Nc2ccc(N3CCNCC3)c(Cl)c2)c2ccccc2)cc1` (stereo not given) are 4.78%, 0.84% and 1.72%.
On the same counts, the results for `Cc1ccc(NC(=O)c2cn(-c3ccccc3)nc2-c2ccc(F)cc2)cc1[N+](=O)[O-]` are 4.38%, 3.28% and 1.86%.
On the same counts, the results for `Cc1ccc(Nc2ccnc(Nc3ccc(C)c(F)c3)n2)cc1O` are 9.14%, 12.6% and 3.98%.
As to `CC1CCCCC1N(C)C1CCN(CCCNC(=O)C=Cc2cccc(C(F)(F)F)c2)CC1` (stereo not given), the inhibition in experiment [1] was 4.22%; in experiment [2], 2.29%; in experiment [3] it was 1.79%.
`CC(C)CCn1c(Sc2ccc(C#N)c([N+](=O)[O-])c2)nnc1-c1ccc(N(C)C)cc1`: the inhibition in experiment [1] was determined as 0.76%; in experiment [2] it was 0.92%; in experiment [3] it was 0.35%.
On the same counts, the results for `CCc1sc(-c2cc(Cl)ccc2OC)nc1C(=O)NCCN1CCCCC1` are 4.48%, 4.06% and 4.96%.
On the same counts, the results for `O=C(NCCCCN1CC=C(c2ccc3c(c2OCC2CC2)CCCC3)CC1)c1ccc(-c2ccc(C(F)(F)F)cc2)cc1` are 5.41%, 5.39% and 5.23%.
On to `CN(CCC1CCN(C(=O)/C=C/c2ccc(Cl)c(Cl)c2)CC1)C1CCC(c2c[nH]c3ccccc23)CC1` (stereo not given), for which the inhibition in experiment [1] was determined as 7%; in experiment [2] it was 8.06%; in experiment [3] it was 3.97%.
On to `CCCC(=O)Nc1ccc(OCCCN(Cc2ccccc2F)c2ccc(C#N)c(C(F)(F)F)c2)cc1`, for which the inhibition is 1.79% in experiment [1], 0.66% in experiment [2] and 0.71% in experiment [3].
Consider `Cc1ccc(-c2cncc(-c3cc(NC4CCN(Cc5ccccc5)CC4)nc(-c4ccccc4)n3)c2)cc1`, for which the inhibition came to 2.11% in experiment [1], 2.36% in experiment [2] and 1.96% in experiment [3].
On the same counts, the results for `Cc1cccc2nc(-c3cccc(-c4cccc(NC(=O)Nc5cccc(C#N)c5)c4)c3)[nH]c12` are 11.2%, 10.1% and 10.3%.
Consider `CC(=O)Nc1ncc(C(=O)Nc2cccc(-c3ccc(-c4nc5ccccc5[nH]4)cc3)c2)s1`, for which the inhibition in experiment [1] was found to be 1.69%; in experiment [2] it was 1.26%; in experiment [3] it was 1.08%.
The corresponding values for `OCC1CCN(Cc2ccc(-c3ccc(-c4nc5cc(F)ccc5[nH]4)s3)cc2)CC1` are 4.75%, 3.26% and 4.89%.
Regarding `CN(C)CCCOc1cc(NC(=O)Nc2ccc(-c3ccncc3)c3ccccc23)ccc1I`, the inhibition in experiment [1] amounted to 6.91%; in experiment [2], 6.1%; in experiment [3] it was 7.69%.
The corresponding values for `CC(=O)c1c[nH]c2ccc(/C=C/C(=O)NC3CCC(CCN4CCc5ccc(C#N)cc5CC4)CC3)cc12` (stereo not given) are 19.5%, 14.9% and 18.9%.
Take `Cc1cc(NC2CCN(CC3CCCCC3)C2)nc(Nc2ccc(Cl)cc2)n1` (stereo not given): the inhibition in experiment [1] is 3.89%; in experiment [2], 3.7%; in experiment [3] it was 2.63%.
The corresponding values for `Cc1nnsc1C(=O)Nc1ccc(-c2ccc(-c3nc4ccccc4[nH]3)s2)cc1` are 4.65%, 1.4% and 1.47%.
The corresponding values for `O=C(/C=C/c1ccc(Cl)c(Cl)c1)NCCCCCN1CCC(NC(=O)Nc2cccc(Cl)c2F)CC1` are -0.8%, -0.65% and -9.82%.
On the same counts, the results for `Cc1cccc2nc(-c3ccc(-c4ccc(CN5CCN(c6ccc(C#N)cn6)CC5)cc4)s3)[nH]c12` are 5.16%, 6.3% and -0.38%.
Consider `Cc1ccccc1OCCCc1c(C)nc(N)nc1N`, for which the inhibition in experiment [1] is 3.68%; in experiment [2], 9.06%; in experiment [3], 0.82%.
The corresponding values for `CC(C)Sc1nc(-c2ccccc2)nc2c1COC(C)(C)C2` are -2.07%, -2.02% and -4.12%.
On the same counts, the results for `CCn1c(SCc2ccc(F)cc2)nc2sc3c(c2c1=O)CCN(C)C3` are -1.93%, 1.32% and 0.64%.
On the same counts, the results for `CC1CN(Cc2cccc(F)c2)CCN1c1ccc(NC(=O)c2ccc(F)cc2)cc1` (stereo not given) are 2.15%, 1.55% and 8.54%.
For `O=C(Nc1cccc(Oc2ccccc2)c1)N[C@H]1CCN(Cc2ccc(OCCCN3CCCCC3)cc2)C1`, the inhibition in experiment [1] turned out to be 3.58%; in experiment [2], 5.18%; in experiment [3] it was 6.98%.
On to `N=C(N)c1ccc(-c2cc3ccc(C(=N)N)cc3[nH]2)cc1`, for which the inhibition in experiment [1] came out at 62.9%; in experiment [2], 62.2%; in experiment [3], 52.2%.
The corresponding values for `c1ccc(CNCCn2c(-c3ccc4c(c3)CCO4)nc3c(N4CCCC4)cccc32)cc1` are 11.7%, 8.74% and 6.86%.
For the molecule `NC1CCN(c2nc(NCCc3ccc(O)cc3)nc(NCc3ccccc3-c3ccc(C(F)(F)F)cc3)n2)CC1`, the inhibition in experiment [1] was 4.18%; in experiment [2], 3.01%; in experiment [3], 2.19%.

Usually inhibition stands for the change of the read-out against control, counted positive when it falls.
